The full ranking holds about 33,000 sequences; the median of “E-score (-0.5 to 0.5)” is about -0.0014, and the highest 2% start at about 0.25. This excerpt belongs to a sample that is enriched for the highest values.
Each sequence was assayed against T1, Cad1 (UniProt P24813) (assay: PBM E-score (8-mer binding enrichment) (E-score (-0.5 to 0.5)); higher = stronger / more preferred TF binding). Conditions: protein concentration: 100 nM; construct: GST-full length.
T1 sequence: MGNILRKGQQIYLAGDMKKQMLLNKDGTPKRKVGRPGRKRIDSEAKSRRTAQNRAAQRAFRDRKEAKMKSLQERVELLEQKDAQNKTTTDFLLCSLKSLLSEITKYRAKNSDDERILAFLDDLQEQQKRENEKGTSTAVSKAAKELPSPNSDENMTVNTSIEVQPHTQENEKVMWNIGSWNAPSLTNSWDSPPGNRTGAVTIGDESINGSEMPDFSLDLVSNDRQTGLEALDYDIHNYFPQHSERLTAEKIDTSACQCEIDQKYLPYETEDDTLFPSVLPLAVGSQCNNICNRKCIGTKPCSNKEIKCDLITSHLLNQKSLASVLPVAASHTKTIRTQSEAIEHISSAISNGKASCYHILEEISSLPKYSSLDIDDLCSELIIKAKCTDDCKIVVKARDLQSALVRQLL
Procedure, shortened: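 The E-score, a modified Wilcoxon-Mann-Whitney statistic, was computed by the Universal PBM Analysis Suite for every ungapped eight-base word pooled with its reverse complement. Scans behind it were normalised with masliner after bound GST-tagged yeast transcription factors were detected with fluorescent anti-GST. The proteins, at about 100-200 nM, had been applied to universal all-10-mer Agilent arrays made double-stranded by primer extension.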

Sequence | PBM E-score
CTGAGTAA | 0.254
ACTGATTA | 0.265
AAGCACAC | -0.0239
CAAACCGA | 0.0658
AGTAGTGG | 0.0582
ATTGCGCC | -0.061
AAATTAAT | 0.288
CAGCATAA | 0.169
GAATCAAA | 0.0378
GATAGTGA | 0.157
TGGAGTAA | 0.149
CTGATTTC | 0.182
ATTTAGTC | 0.18
AGCTCGCG | 0.262
GCGCTTAA | 0.106
CCGAAATA | 0.253
CAACACTA | 0.19
ACCGTATA | -0.00739
ATTTGATG | 0.148
GATTAACA | 0.163
CGATATTA | 0.352
CCTCCAGA | -0.208
AATTAATA | 0.432
CTAATTAG | 0.41
TGTGGCAA | 0.0896

Sequence | PBM E-score
GTATATTA | 0.115
CTTTGTAC | 0.0743
AAGAGCCA | 0.0145
GCCATAAA | 0.125
ACCACGGA | -0.141
TAGTAACA | 0.255
AAAATTCG | 0.201
TAAGCTGA | 0.208
GTCGATTA | 0.115
ATATTATG | 0.268
CCACACGC | 0.131
AGGATAGA | -0.0415
ACAAATGT | 0.0516
AGCTTGAG | -0.123
GAAAGTAC | -0.0278
AATTAATC | 0.227
ATTGCTAG | 0.014
TAATAATA | 0.29
ATACATAT | 0.286
AATATAGG | 0.123
TATCAACA | 0.0364
CGAATAGC | 0.0486
GTCGGATA | 0.0779
CTTAATGA | 0.00816
ACGGAACA | 0.0866

Sequence | PBM E-score
CGTTAGTA | 0.289
TAATCTCA | 0.0993
CAAATTAA | 0.207
GGCTGACA | 0.313
CCCGGACA | 0.039
AACGCCTG | 0.0294
CTGCCGCA | -0.0367
GGTGAAAC | -0.0742
AGTATCGG | 0.0469
CATGACAA | 0.165
AATTATCG | 0.247
GGCTTTAA | -0.12
ACTCTCGG | -0.0764
CACTGGCG | -0.0107
AAGACAAG | 0.0865
CCGATGAG | 0.0417
AGATAGAC | 0.0347
GATCAACA | 0.131
GACCAAGC | 0.0511
CAAGTACG | -0.268
AATCCGAT | 0.25
CTTTGTCA | 0.278
CGTTGAAG | -0.178
AATCATGA | 0.317
CGTCAAAC | -0.0838

Sequence | PBM E-score
AACTGATA | 0.0697
CAAGACAG | -0.0259
ATGCGCGC | 0.238
ATTTGTAG | 0.0654
GTCGAAGA | -0.0249
ATTAGCAG | 0.0216
CGCAACAA | 0.0963
TGTCCGAA | 0.266
AACCAATG | 0.109
CACCGTGC | 0.161
AATAATTC | 0.18
AACGGGAC | -0.148
TACAACTA | 0.0174
CATATAAA | 0.0106
GCATCCCA | -0.303
AGTGCGAG | -0.0178
AAACTTAT | 0.256
ATGGCCAA | -0.046
AAATATAA | 0.247
GTGACTGA | 0.157
CAGAGGGC | -0.213
CAGTTGGG | -0.0373
CTAATTAC | 0.199
AATTATGG | 0.216
AGCTCCAG | -0.181

Sequence | PBM E-score
GACTCTAA | -0.118
GCTCGGTA | -0.203
ATTCATGA | 0.0482
GCTAGTCA | -0.0828
AATTTATG | 0.229
ATTTGTAC | 0.119
GGGAAGAC | -0.154
GATATTAA | 0.187
CAGAGCAA | -0.0906
CATATTGC | -0.116
ATAAACAC | 0.15
ACAAACAT | 0.145
GATTGAGC | 0.0444
GGCCAATA | 0.0295
AAGTAATG | 0.0383
ATATTTGC | 0.306
ATAATACG | 0.186
GGCTAGCA | -0.135
AGCCCATA | -0.0468
CCAAAAAC | 0.116
GGCTCCAC | -0.182
GCAATTGC | 0.33
CGCGATGC | -0.0576
CGGGCAGA | 0.0491
CTAAGCTA | 0.135

Sequence | PBM E-score
ACGCTCCA | 0.0354
CTCACGTA | -0.0707
CCCACTCA | -0.193
GAATATTC | 0.338
CACAAATC | 0.126
ATATCCCA | 0.0408
AGCGCTAT | 0.278
CAAGCGCA | 0.262
CTAACTAA | 0.206
AATTACAG | 0.161
CAGTTACA | -0.00475
ATAGTAAA | 0.225
CGTTGCTA | 0.103
AACGCGAG | 0.115
GCTGCCCC | -0.107
AATTACTG | 0.14
ACCAACGT | 0.0535
CGCGCTGA | 0.219
ACGGATAT | 0.254
GATTGACC | -0.149
CGCGCACA | 0.257
AGCTGACA | 0.192
CAGCGCTC | 0.153
CATACACC | 0.00325
CCTAGCAC | -0.199

Sequence | PBM E-score
AAAGCGCA | -0.0636
CGATAATC | -0.016
AAAGCCAA | -0.0764
GTGGGTGA | 0.0388
ACGTACTC | -0.0542
CCTGTGCC | -0.136
CACCGACA | -0.0582
ATGAACTA | 0.0699
AGTTCATA | 0.101
TTATTAAA | 0.307
CGGCACAA | -0.103
AGAGCCCT | -0.122
ATTTAATA | 0.316
CCTGCCCA | -0.0659
ACGCACCC | -0.147
ACCGTGTA | 0.00454
ACCCTAAG | -0.101
CGAACGCC | -0.0886
CTTGCTAA | -0.13
AATTCGTC | 0.274
AAAATAAC | -0.0367
AGATGGAG | -0.0255
TATAATCA | 0.31
AATTACAC | 0.148
